What was measured:
Test in all cases: PBM; 200 nM protein, PBS
Conditions in all cases: dsDNA, one strand shown
HESX1 [1] = molecular target: HESX1 (Homo sapiens, UniProt Q9UBX0 95-180, R165K)
SHOX [2] = molecular target: SHOX (Homo sapiens, UniProt O15266 103-189)
HESX1 [3] = molecular target: HESX1 (Homo sapiens, UniProt Q9UBX0 95-180)
SHOX [4] = molecular target: SHOX (Homo sapiens, UniProt O15266 103-189, R173C)
HESX1 [5] = molecular target: HESX1 (Homo sapiens, UniProt Q9UBX0 95-180, R109Q)
HESX1 [6] = molecular target: HESX1 (Homo sapiens, UniProt Q9UBX0 95-180, P111T)
HESX1 [7] = molecular target: HESX1 (Homo sapiens, UniProt Q9UBX0 95-180, F115L)
MSX2 = MSX2 (Homo sapiens, UniProt P35548 130-214, R199I)
ALX1 [8] = molecular target: ALX1 (Homo sapiens, UniProt Q15699 118-204, L144V)
ALX1 [9] = molecular target: ALX1 (Homo sapiens, UniProt Q15699 118-204, L144R)
PROP1 [10] = molecular target: PROP1 (Homo sapiens, UniProt O75360 56-141)
PROP1 [11] = molecular target: PROP1 (Homo sapiens, UniProt O75360 56-141, R99H)
PROP1 [12] = molecular target: PROP1 (Homo sapiens, UniProt O75360 56-141, F88S)
ALX1 [13] = molecular target: ALX1 (Homo sapiens, UniProt Q15699 118-204)
ALX4 = ALX4 (Homo sapiens, UniProt Q9H161 200-286, Q225E)
ALX3 [14] = molecular target: ALX3 (Homo sapiens, UniProt O95076 139-225, N203Q)
ALX3 [15] = molecular target: ALX3 (Homo sapiens, UniProt O95076 139-225)
ALX3 [16] = molecular target: ALX3 (Homo sapiens, UniProt O95076 139-225, L168Q)
ALX3 [17] = molecular target: ALX3 (Homo sapiens, UniProt O95076 139-225, L168V)
ALX3 [18] = molecular target: ALX3 (Homo sapiens, UniProt O95076 139-225, N203S)
Sequence of ALX3 (Homo sapiens, UniProt O95076 139-225, N203S) (O95076 139-225 N203S): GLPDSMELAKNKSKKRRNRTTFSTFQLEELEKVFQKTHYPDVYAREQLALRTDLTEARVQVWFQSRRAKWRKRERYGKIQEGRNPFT

Sequence of ALX1 (Homo sapiens, UniProt Q15699 118-204, L144V) (Q15699 118-204 L144V): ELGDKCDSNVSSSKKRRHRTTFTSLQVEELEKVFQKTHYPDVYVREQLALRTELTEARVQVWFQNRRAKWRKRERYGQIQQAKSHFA
Sequence of ALX1 (Homo sapiens, UniProt Q15699 118-204, L144R) (Q15699 118-204 L144R): as the sequence (Q15699 118-204 L144V) above, with V27R counted along it
Sequence of ALX3 (Homo sapiens, UniProt O95076 139-225, N203Q) (O95076 139-225 N203Q): as the sequence (O95076 139-225 N203S) above, with S65Q counted along it
Sequence of HESX1 (Homo sapiens, UniProt Q9UBX0 95-180, F115L) (Q9UBX0 95-180 F115L): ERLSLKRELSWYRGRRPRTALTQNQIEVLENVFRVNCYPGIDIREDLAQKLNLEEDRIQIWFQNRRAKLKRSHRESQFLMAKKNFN
Sequence of ALX3 (Homo sapiens, UniProt O95076 139-225, L168V) (O95076 139-225 L168V): as the sequence (O95076 139-225 N203S) above, with L30V, S65N counted along it
Sequence of HESX1 (Homo sapiens, UniProt Q9UBX0 95-180) (Q9UBX0 95-180): as the sequence (Q9UBX0 95-180 F115L) above, with L21F counted along it
Sequence of ALX3 (Homo sapiens, UniProt O95076 139-225, L168Q) (O95076 139-225 L168Q): as the sequence (O95076 139-225 N203S) above, with L30Q, S65N counted along it
Sequence of HESX1 (Homo sapiens, UniProt Q9UBX0 95-180, R109Q) (Q9UBX0 95-180 R109Q): as the sequence (Q9UBX0 95-180 F115L) above, with R15Q, L21F counted along it
Sequence of MSX2 (P35548 130-214 R199I): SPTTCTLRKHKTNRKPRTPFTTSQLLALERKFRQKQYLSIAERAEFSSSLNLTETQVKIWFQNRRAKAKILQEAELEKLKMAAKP
Sequence of ALX3 (Homo sapiens, UniProt O95076 139-225) (O95076 139-225): as the sequence (O95076 139-225 N203S) above, with S65N counted along it
Sequence of PROP1 (Homo sapiens, UniProt O75360 56-141, F88S) (O75360 56-141 F88S): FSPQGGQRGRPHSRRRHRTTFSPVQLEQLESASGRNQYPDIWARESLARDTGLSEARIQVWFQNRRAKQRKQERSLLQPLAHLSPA
Sequence of ALX1 (Homo sapiens, UniProt Q15699 118-204) (Q15699 118-204): as the sequence (Q15699 118-204 L144V) above, with V27L counted along it
Sequence of HESX1 (Homo sapiens, UniProt Q9UBX0 95-180, P111T) (Q9UBX0 95-180 P111T): as the sequence (Q9UBX0 95-180 F115L) above, with P17T, L21F counted along it
Sequence of PROP1 (Homo sapiens, UniProt O75360 56-141) (O75360 56-141): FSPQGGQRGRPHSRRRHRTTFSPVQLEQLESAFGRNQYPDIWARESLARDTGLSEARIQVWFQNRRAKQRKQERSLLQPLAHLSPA
Sequence of HESX1 (Homo sapiens, UniProt Q9UBX0 95-180, R165K) (Q9UBX0 95-180 R165K): as the sequence (Q9UBX0 95-180 F115L) above, with L21F, R71K counted along it
Sequence of ALX4 (Q9H161 200-286 Q225E): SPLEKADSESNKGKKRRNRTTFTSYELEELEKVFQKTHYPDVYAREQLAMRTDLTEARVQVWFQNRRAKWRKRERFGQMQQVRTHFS
Sequence of SHOX (Homo sapiens, UniProt O15266 103-189) (O15266 103-189): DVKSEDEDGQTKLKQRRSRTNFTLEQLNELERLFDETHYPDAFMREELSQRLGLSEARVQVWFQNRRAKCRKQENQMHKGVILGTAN
Sequence of PROP1 (Homo sapiens, UniProt O75360 56-141, R99H) (O75360 56-141 R99H): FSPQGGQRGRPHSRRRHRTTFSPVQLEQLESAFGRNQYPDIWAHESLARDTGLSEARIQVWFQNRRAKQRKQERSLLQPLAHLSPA
Sequence of SHOX (Homo sapiens, UniProt O15266 103-189, R173C) (O15266 103-189 R173C): as the sequence (O15266 103-189) above, with R71C counted along it

For CCGAGCGG, the binding signal (HESX1 [1]) was 6.41 upbm affinity estimate (log intensity, higher = more binding, comparable within an allelic series), the binding signal (SHOX [2]) was 6.99 upbm affinity estimate (log intensity, higher = more binding, comparable within an allelic series) and the binding signal (HESX1 [3]) was 6.46 upbm affinity estimate (log intensity, higher = more binding, comparable within an allelic series). The binding signal (SHOX [4]) was 7.07 upbm affinity estimate (log intensity, higher = more binding, comparable within an allelic series), the binding signal (HESX1 [5]) was 6.48 upbm affinity estimate (log intensity, higher = more binding, comparable within an allelic series) and the binding signal (HESX1 [6]) was 6.49 upbm affinity estimate (log intensity, higher = more binding, comparable within an allelic series). The binding signal (HESX1 [7]) was 6.36 upbm affinity estimate (log intensity, higher = more binding, comparable within an allelic series).
In the case of GGAGCGCA, the binding signal (HESX1 [1]) is reported as 6.3 upbm affinity estimate (log intensity, higher = more binding, comparable within an allelic series), the binding signal (SHOX [2]) is reported as 7.21 upbm affinity estimate (log intensity, higher = more binding, comparable within an allelic series) and the binding signal (HESX1 [3]) is reported as 6.37 upbm affinity estimate (log intensity, higher = more binding, comparable within an allelic series). The binding signal (SHOX [4]) was 7.1 upbm affinity estimate (log intensity, higher = more binding, comparable within an allelic series), the binding signal (HESX1 [5]) was 6.4 upbm affinity estimate (log intensity, higher = more binding, comparable within an allelic series) and the binding signal (HESX1 [6]) was 6.31 upbm affinity estimate (log intensity, higher = more binding, comparable within an allelic series). The binding signal (HESX1 [7]) was 6.34 upbm affinity estimate (log intensity, higher = more binding, comparable within an allelic series).
With ACAATTAG the binding signal (HESX1 [1]) was 11.8 upbm affinity estimate (log intensity, higher = more binding, comparable within an allelic series), the binding signal (SHOX [2]) was 11.6 upbm affinity estimate (log intensity, higher = more binding, comparable within an allelic series) and the binding signal (HESX1 [3]) was 12.1 upbm affinity estimate (log intensity, higher = more binding, comparable within an allelic series). For the same sequence, the binding signal (MSX2) was 12.6 upbm affinity estimate (log intensity, higher = more binding, comparable within an allelic series), the binding signal (ALX1 [8]) was 11.2 upbm affinity estimate (log intensity, higher = more binding, comparable within an allelic series) and the binding signal (SHOX [4]) was 9.13 upbm affinity estimate (log intensity, higher = more binding, comparable within an allelic series). For the same sequence, the binding signal (ALX1 [9]) was 10.8 upbm affinity estimate (log intensity, higher = more binding, comparable within an allelic series), the binding signal (PROP1 [10]) was 11.1 upbm affinity estimate (log intensity, higher = more binding, comparable within an allelic series) and the binding signal (HESX1 [5]) was 8.66 upbm affinity estimate (log intensity, higher = more binding, comparable within an allelic series). For the same sequence, the binding signal (PROP1 [11]) was 11 upbm affinity estimate (log intensity, higher = more binding, comparable within an allelic series), the binding signal (HESX1 [6]) was 10.4 upbm affinity estimate (log intensity, higher = more binding, comparable within an allelic series) and the binding signal (PROP1 [12]) was 7.51 upbm affinity estimate (log intensity, higher = more binding, comparable within an allelic series). The binding signal (HESX1 [7]) was 7.42 upbm affinity estimate (log intensity, higher = more binding, comparable within an allelic series) and the binding signal (ALX1 [13]) was 12 upbm affinity estimate (log intensity, higher = more binding, comparable within an allelic series).
With ATAATTGG the binding signal (HESX1 [1]) was 13.5 upbm affinity estimate (log intensity, higher = more binding, comparable within an allelic series), the binding signal (SHOX [2]) was 12.6 upbm affinity estimate (log intensity, higher = more binding, comparable within an allelic series) and the binding signal (ALX4) was 13.7 upbm affinity estimate (log intensity, higher = more binding, comparable within an allelic series). For the same sequence, the binding signal (HESX1 [3]) was 13.4 upbm affinity estimate (log intensity, higher = more binding, comparable within an allelic series), the binding signal (MSX2) was 13.1 upbm affinity estimate (log intensity, higher = more binding, comparable within an allelic series) and the binding signal (ALX1 [8]) was 12 upbm affinity estimate (log intensity, higher = more binding, comparable within an allelic series). The binding signal (ALX3 [14]) was 8.37 upbm affinity estimate (log intensity, higher = more binding, comparable within an allelic series), the binding signal (SHOX [4]) was 9.98 upbm affinity estimate (log intensity, higher = more binding, comparable within an allelic series) and the binding signal (ALX1 [9]) was 11.7 upbm affinity estimate (log intensity, higher = more binding, comparable within an allelic series). For the same sequence, the binding signal (ALX3 [15]) was 12.6 upbm affinity estimate (log intensity, higher = more binding, comparable within an allelic series), the binding signal (PROP1 [10]) was 11.7 upbm affinity estimate (log intensity, higher = more binding, comparable within an allelic series) and the binding signal (HESX1 [5]) was 10 upbm affinity estimate (log intensity, higher = more binding, comparable within an allelic series). For the same sequence, the binding signal (PROP1 [11]) was 12 upbm affinity estimate (log intensity, higher = more binding, comparable within an allelic series), the binding signal (ALX3 [16]) was 10.9 upbm affinity estimate (log intensity, higher = more binding, comparable within an allelic series) and the binding signal (HESX1 [6]) was 12.1 upbm affinity estimate (log intensity, higher = more binding, comparable within an allelic series). The binding signal (ALX3 [17]) was 10.4 upbm affinity estimate (log intensity, higher = more binding, comparable within an allelic series), the binding signal (PROP1 [12]) was 7.6 upbm affinity estimate (log intensity, higher = more binding, comparable within an allelic series) and the binding signal (HESX1 [7]) was 8.41 upbm affinity estimate (log intensity, higher = more binding, comparable within an allelic series). For the same sequence, the binding signal (ALX1 [13]) was 12.6 upbm affinity estimate (log intensity, higher = more binding, comparable within an allelic series) and the binding signal (ALX3 [18]) was 8.55 upbm affinity estimate (log intensity, higher = more binding, comparable within an allelic series).
AATTATAA was tested, and the binding signal (HESX1 [1]) was 11.6 upbm affinity estimate (log intensity, higher = more binding, comparable within an allelic series), the binding signal (SHOX [2]) was 11.4 upbm affinity estimate (log intensity, higher = more binding, comparable within an allelic series) and the binding signal (ALX4) was 13.1 upbm affinity estimate (log intensity, higher = more binding, comparable within an allelic series). For the same sequence, the binding signal (HESX1 [3]) was 11.7 upbm affinity estimate (log intensity, higher = more binding, comparable within an allelic series), the binding signal (MSX2) was 12.4 upbm affinity estimate (log intensity, higher = more binding, comparable within an allelic series) and the binding signal (ALX1 [8]) was 11.5 upbm affinity estimate (log intensity, higher = more binding, comparable within an allelic series). The binding signal (ALX3 [14]) was 8.51 upbm affinity estimate (log intensity, higher = more binding, comparable within an allelic series), the binding signal (SHOX [4]) was 9.09 upbm affinity estimate (log intensity, higher = more binding, comparable within an allelic series) and the binding signal (ALX1 [9]) was 11.2 upbm affinity estimate (log intensity, higher = more binding, comparable within an allelic series). The binding signal (ALX3 [15]) was 12.4 upbm affinity estimate (log intensity, higher = more binding, comparable within an allelic series), the binding signal (PROP1 [10]) was 11 upbm affinity estimate (log intensity, higher = more binding, comparable within an allelic series) and the binding signal (HESX1 [5]) was 8.29 upbm affinity estimate (log intensity, higher = more binding, comparable within an allelic series). For the same sequence, the binding signal (PROP1 [11]) was 10.8 upbm affinity estimate (log intensity, higher = more binding, comparable within an allelic series), the binding signal (ALX3 [16]) was 10.4 upbm affinity estimate (log intensity, higher = more binding, comparable within an allelic series) and the binding signal (HESX1 [6]) was 10.4 upbm affinity estimate (log intensity, higher = more binding, comparable within an allelic series). For the same sequence, the binding signal (ALX3 [17]) was 9.95 upbm affinity estimate (log intensity, higher = more binding, comparable within an allelic series), the binding signal (PROP1 [12]) was 7.93 upbm affinity estimate (log intensity, higher = more binding, comparable within an allelic series) and the binding signal (HESX1 [7]) was 7.89 upbm affinity estimate (log intensity, higher = more binding, comparable within an allelic series). For the same sequence, the binding signal (ALX1 [13]) was 12.1 upbm affinity estimate (log intensity, higher = more binding, comparable within an allelic series) and the binding signal (ALX3 [18]) was 8.6 upbm affinity estimate (log intensity, higher = more binding, comparable within an allelic series).
For AATTAGCC, the binding signal (HESX1 [1]) was 11.4 upbm affinity estimate (log intensity, higher = more binding, comparable within an allelic series), the binding signal (SHOX [2]) was 11.9 upbm affinity estimate (log intensity, higher = more binding, comparable within an allelic series) and the binding signal (ALX4) was 12.6 upbm affinity estimate (log intensity, higher = more binding, comparable within an allelic series). For the same sequence, the binding signal (HESX1 [3]) was 11.5 upbm affinity estimate (log intensity, higher = more binding, comparable within an allelic series), the binding signal (MSX2) was 12.1 upbm affinity estimate (log intensity, higher = more binding, comparable within an allelic series) and the binding signal (ALX1 [8]) was 11.2 upbm affinity estimate (log intensity, higher = more binding, comparable within an allelic series). For the same sequence, the binding signal (ALX3 [14]) was 8.15 upbm affinity estimate (log intensity, higher = more binding, comparable within an allelic series), the binding signal (SHOX [4]) was 9.22 upbm affinity estimate (log intensity, higher = more binding, comparable within an allelic series) and the binding signal (ALX1 [9]) was 10.8 upbm affinity estimate (log intensity, higher = more binding, comparable within an allelic series). For the same sequence, the binding signal (ALX3 [15]) was 12.3 upbm affinity estimate (log intensity, higher = more binding, comparable within an allelic series), the binding signal (HESX1 [5]) was 8.71 upbm affinity estimate (log intensity, higher = more binding, comparable within an allelic series) and the binding signal (PROP1 [11]) was 10.8 upbm affinity estimate (log intensity, higher = more binding, comparable within an allelic series). The binding signal (ALX3 [16]) was 10.1 upbm affinity estimate (log intensity, higher = more binding, comparable within an allelic series), the binding signal (HESX1 [6]) was 10.2 upbm affinity estimate (log intensity, higher = more binding, comparable within an allelic series) and the binding signal (ALX3 [17]) was 9.65 upbm affinity estimate (log intensity, higher = more binding, comparable within an allelic series). The binding signal (HESX1 [7]) was 7.46 upbm affinity estimate (log intensity, higher = more binding, comparable within an allelic series), the binding signal (ALX1 [13]) was 12.4 upbm affinity estimate (log intensity, higher = more binding, comparable within an allelic series) and the binding signal (ALX3 [18]) was 8.23 upbm affinity estimate (log intensity, higher = more binding, comparable within an allelic series).

Source: paper PMC11006913
